Screens from PubChem BioAssay.
A selection: hits, their analogues and other compounds. The true share with any hit is near 12%.
TDP1 block = qHTS Assay for Inhibitors of Tyrosyl-DNA Phosphodiesterase (TDP1); AID 485290, 2010; Potency, µM (titrated, usually from 130 µM), actives largely listed as inhibitors; Tyrosyl-DNA phosphodiesterase 1 (Homo sapiens), Q9NUW8; recombinant TDP1, AlphaScreen DNA substrate cleavage; 0.28% of 350,000 active; further: nearly all actives have a fitted effect of over 40% in size
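Compounds were preincubated with Tdp1 (1 nM final) for 15 min at room temperature before substrate (15 nM final) started a 5 min reaction; beads (10 ug/ml final) were then added for 10 min before AlphaScreen detection.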
JMJD2A Tudor inh = qHTS Assay for Inhibitors of JMJD2A-Tudor Domain; 4.4% of 390,000 active; AlphaScreen JMJD2A-Tudor / H3K4me3 peptide binding; Lysine-specific demethylase 4A (Homo sapiens), O75164; AID 504339, 2011; Potency, µM (top dose mostly 114 µM), most hits filed as inhibitors; further: nearly all actives have a fitted effect of over 50% in size
Sfp inh = qHTS Assay for Inhibitors of Bacillus subtilis Sfp phosphopantetheinyl transferase (PPTase). 4'-phosphopantetheinyl transferase ffp (Bacillus subtilis), Q9F4F7. Biochemical Sfp PPTase activity, qHTS. Potency, µM, usual class: inhibitors. 3.5% of 310,000 active. AID 1490, 2009;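 further: the enzyme is Sfp with the accession as filed and its product quenches rhodamine fluorescence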
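Fluorescence-quenching assay: 15 nM Sfp-PPTase preincubated 15 min at room temperature with compound, then 5 uM rhodamine-CoA and 12.5 uM BHQ-2-labelled YbbR peptide added. Fluorescence (ex 525/em 598 nm) read at start and after 30 min; difference gives rate.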
BAZ2B inh = qHTS Assay for Inhibitors of BAZ2B; Bromodomain adjacent to zinc finger domain protein 2B (Homo sapiens), Q9UIF8; AlphaScreen BAZ2B-H3K14Ac peptide displacement; Potency, µM (highest dose often 114 µM), actives largely listed as inhibitors; 4.4% of 360,000 active; AID 504333, 2011; further: nearly all actives have a fitted effect of over 60% in size
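AlphaScreen displacement: compounds (up to 110uM) incubated 30 min at room temperature with a preformed 50 nM BAZ2B/50 nM biotinylated H3K14Ac peptide complex in PBS pH 7.4 with Tween-20. Donor and acceptor beads at 10 ug/mL final added, 20 min light-protected before reading.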
G9a inh = qHTS Assay for Inhibitors of Histone Lysine Methyltransferase G9a | Histone-lysine N-methyltransferase EHMT2 (Homo sapiens), Q96KQ7 | G9a H3K9 monomethylation, AlphaScreen, 2 h | Potency, µM (top dose mostly 102 µM), hits mostly inhibitors | 8.8% of 350,000 active | AID 504332, 2011; further: nearly all actives have a fitted effect of over 75% in size
Target sequence (Q96KQ7 913-1193 limits assumed): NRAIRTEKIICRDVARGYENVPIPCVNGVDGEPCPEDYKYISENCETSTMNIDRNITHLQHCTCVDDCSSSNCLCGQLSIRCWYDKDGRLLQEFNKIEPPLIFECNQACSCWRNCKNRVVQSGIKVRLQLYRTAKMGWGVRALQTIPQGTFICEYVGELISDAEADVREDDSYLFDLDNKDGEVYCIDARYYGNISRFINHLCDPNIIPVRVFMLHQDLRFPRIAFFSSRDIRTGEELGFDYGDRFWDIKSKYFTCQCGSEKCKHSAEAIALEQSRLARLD
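Compounds were preincubated with 20 nM G9a for 15 min, after which biotinylated H3K9 peptide (500 nM) and SAM (20 uM) started a 2 h room-temperature reaction. Monomethylated product was quantified by antibody-based AlphaScreen chemiluminescence.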
HP1b binding inh = HTS for Inhibitors of HP1-beta Chromodomain Interactions with Methylated Histone Tails; Chromobox protein homolog 1 (Homo sapiens), P83916; AID 540317, 2011; Potency, µM (titrated, usually from 114 µM), usual class: inhibitors; 0.56% of 390,000 active; AlphaScreen HP1-beta / biotin-H3K9me3 peptide binding; further: nearly all actives have a fitted effect of over 70% in size
Target sequence (P83916 whole entry, looked up): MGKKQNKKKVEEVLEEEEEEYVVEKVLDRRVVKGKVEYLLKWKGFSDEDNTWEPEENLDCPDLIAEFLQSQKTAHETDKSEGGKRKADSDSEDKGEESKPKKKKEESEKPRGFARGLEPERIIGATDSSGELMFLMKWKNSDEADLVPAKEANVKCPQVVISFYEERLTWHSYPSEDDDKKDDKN
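AlphaScreen: HP1-beta (50 nM) preformed 30 min with biotin-H3(1-18)K9me3 peptide (50 nM) in PBS pH 7.4, 0.01% Tween-20. Compound added for 30 min at RT, then streptavidin donor/nickel chelate acceptor beads (10 ug/mL) for 30 min.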
Large screens that a line does not name were inactive. The call rests on the fitted dose curve; in most records, active means well fitted curve in the direction sought with a large enough effect; inconclusive means small, poorly fitted or top-dose-only effect, or another doubt; inactive means no such curve, though single readings can be large; an effect the other way counts as inactive or inconclusive.

Nc1cc(N)cc(C(=O)OCC(=O)Nc2cc(S(=O)(=O)N3CCCCC3)ccc2Cl)c1	JMJD2A Tudor inh 35µM, BAZ2B inh 25µM, G9a inh 32µM, HP1b binding inh 50µM
CC(C)(C)c1ccc(OCCCNC2CCCC2)cc1	JMJD2A Tudor inh 20µM, BAZ2B inh 79µM, G9a inh 11µM
COc1ccc(NC2=NCC(=O)N2Cc2cccs2)cc1	none
C=CCn1c(CNC(=O)c2cccs2)nnc1SCC(=O)c1ccc(Br)cc1	none
O=Nc1ccc(NOC(=O)c2ccccc2Br)cc1	BAZ2B inh inconclusive
CCOC(=O)c1c(CN2CCN(c3ccccc3)CC2)oc2cc(Br)c(O)cc12	JMJD2A Tudor inh 50µM, BAZ2B inh inconclusive, G9a inh 50µM (no result: TDP1 block)
O=C(CCCN1C(=O)/C(=C\c2ccco2)SC1=S)Nc1ccc2ccccc2c1	Sfp inh inconclusive, BAZ2B inh inconclusive, G9a inh 25µM
CCOc1ccc(-n2c(SCC(=O)Nc3ccc4c(c3)OCCO4)nc3c([nH]c4ccccc43)c2=O)cc1	none (no result: Sfp inh)
COc1ccc(NC(=S)NCCc2c[nH]c3ccc(OC)cc23)c(OC)c1	JMJD2A Tudor inh inconclusive, BAZ2B inh 44.7µM (no result: G9a inh)
COc1ccc(/C=C/C(=O)O)cc1S(=O)(=O)N1CCc2ccccc21	none (no result: TDP1 block)
CCOC(=O)c1cc2oc(C)cc2n1CC(=O)OC1CCCCC1	Sfp inh 79µM, BAZ2B inh inconclusive, G9a inh inconclusive
COc1ccc(-c2csc(N(CCCN3CCOCC3)C(=O)c3ccco3)n2)cc1	JMJD2A Tudor inh 100µM, BAZ2B inh inconclusive, HP1b binding inh inconclusive
O=C(O)c1ccc2c(c1)C(=O)N(C(Cc1ccccc1)C(=O)O)C2=O (stereo not given)	BAZ2B inh inconclusive
O=c1[nH]c2ccc(S(=O)(=O)N3CCN(S(=O)(=O)c4ccc5c(c4)OCCO5)CC3)cc2[nH]c1=O	TDP1 block 50µM (no result: Sfp inh, BAZ2B inh, G9a inh, HP1b binding inh)
O=C(c1ccco1)N1CCc2ccccc21	TDP1 block inconclusive
COc1ccc(S(=O)(=O)Nc2cccc3c2O[C@@H](CN(C)Cc2ccc(C(=O)O)cc2)[C@@H](C)CN([C@H](C)CO)C3=O)cc1	none (no result: Sfp inh, BAZ2B inh, G9a inh)
COc1ccc(OC)c(-c2noc(CSc3nnc(Cc4ccccc4)n3-c3cccc(C)c3)n2)c1	none (no result: Sfp inh)
COc1cccc(C2C(C(=O)c3cc4ccccc4o3)=C(O)C(=O)N2c2cc(C)on2)c1 (stereo not given)	G9a inh 44.7µM
COc1ccc2nc(C)cc(N/N=C/c3ccc(F)cc3)c2c1	Sfp inh 44.7µM, G9a inh inconclusive (no result: TDP1 block)
COc1cccc(COCC(O)Cn2cnc3cc(C)c(C)cc32)c1 (stereo not given)	JMJD2A Tudor inh 3.5µM, BAZ2B inh inconclusive, G9a inh 6.3µM, HP1b binding inh inconclusive
Cc1ccsc1C=C1C(=O)c2ccccc2C1=O	JMJD2A Tudor inh inconclusive, BAZ2B inh inconclusive, G9a inh 28.2µM
O=C(CSc1nnc(COc2ccccc2)n1Cc1ccco1)c1ccc(F)cc1	JMJD2A Tudor inh 79µM, Sfp inh 56µM, BAZ2B inh inconclusive, G9a inh 28µM
O=C(c1ccc(CS(=O)(=O)c2c(Cl)cccc2Cl)o1)N1CCN(c2ccccc2)CC1	BAZ2B inh inconclusive (no result: Sfp inh)
CCOCc1nnc(NC(=O)c2cc(OC)cc(OC)c2)s1	G9a inh 31.6µM
CCOC(=O)C(=O)CC(=O)c1ccc2c(c1)OCCO2	BAZ2B inh 50.1µM, G9a inh 20µM
O=C1c2ccccc2S(=O)(=O)N1Cc1nnc(-c2ccccc2Br)o1	G9a inh inconclusive
O=C1/C(=C/c2ccc(C(=O)O)cc2)CCC/C1=C\c1ccc(C(=O)O)cc1	none
COCCNC(=O)c1ccccc1NC(=O)CCSc1ccccc1	none
CCOC(=O)COc1ccc(C2NC(C(=O)O)CS2)cc1 (stereo not given)	JMJD2A Tudor inh 7.9µM, Sfp inh 45µM, BAZ2B inh 56µM, G9a inh inconclusive, HP1b binding inh inconclusive
O=c1[nH]c(-c2ccc(O)cc2)nc2scc(-c3cccs3)c12	none
Cc1nn(CCc2n[nH]c(=S)n2C2CCCCC2)c(C)c1Br	JMJD2A Tudor inh 79.4µM, G9a inh 2.51µM
COc1cc(C)c(CN2CCC(Cc3ccccc3)CC2)cc1C	JMJD2A Tudor inh 28µM, BAZ2B inh 56µM (no result: TDP1 block, G9a inh)
CCOc1cccc(C2C(C(=O)c3ccco3)=C(O)C(=O)N2Cc2ccncc2)c1 (stereo not given)	JMJD2A Tudor inh inconclusive, G9a inh 35µM
CCOc1ccc(NC(=O)CN(c2ccc(OC)c(OC)c2)S(=O)(=O)c2ccc(C)cc2)cc1	none
Cc1n[nH]c(C)c1Sc1ccccc1[N+](=O)[O-]	BAZ2B inh inconclusive
COc1ccc(Nc2cc(C)nc3ccc(OC)cc23)cc1	none (no result: TDP1 block, G9a inh)
CCN(CCO)C(=O)c1ccc2nc(Cc3cccc(Cl)c3)oc2c1	none (no result: G9a inh)
CCOCC(=O)Nc1c(C(=O)Nc2ccc3c(c2)OCCO3)oc2ccccc12	none
Cc1ccc(OCC(=O)N(Cc2sccc2C)C2CCS(=O)(=O)C2)cc1 (stereo not given)	none (no result: Sfp inh)
COc1ccc(Nc2cc(C(=O)NCc3cccnc3)c3ccccc3n2)c(OC)c1	BAZ2B inh inconclusive, G9a inh 45µM (no result: JMJD2A Tudor inh, HP1b binding inh)
COc1cc2cc(CNc3ccc(C)cc3)c(=O)n(CC(=O)Nc3ccc(C(C)C)cc3)c2cc1OC	G9a inh inconclusive (no result: Sfp inh)
